Experimental data as given in PubChem BioAssay (NCI).
About 83,000 compounds went through this panel and 20% of them were active in at least one assay; those are over-represented in the sample as a whole.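 In brief: 96-well plates, 48 h treatment, single concentration, percent growth endpoint.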 Unmarked numbers belong to inactive results. Active and inactive are the calls of the source. The calls were made as follows: active = growth percent below 10; inactive = the rest.

How the values were obtained:
Assay in all cases: NCI-60 one-dose screen, 48 h (100 = growth as untreated, 0 = no growth, -100 = all killed)
Settings in all cases: 10 µM unless noted
NCI-H23 lung = tested on: NCI-H23 lung
NCI-H226 lung = tested on: NCI-H226 lung
NCI-H322M lung = tested on: NCI-H322M lung
HOP-62 NSCLC = tested on: HOP-62 NSCLC
NCI-H460 lung = tested on: NCI-H460 lung
HOP-92 NSCLC = tested on: HOP-92 NSCLC
NCI-H522 lung = tested on: NCI-H522 lung
A549/ATCC NSCLC = tested on: A549/ATCC NSCLC
786-0 renal = tested on: 786-0 renal
COLO 205 colon = tested on: COLO 205 colon

| Structure (SMILES) | growth (NCI-H23 lung) | growth (NCI-H226 lung) | growth (NCI-H322M lung) | growth (HOP-62 NSCLC) | growth (NCI-H460 lung) | growth (HOP-92 NSCLC) | growth (NCI-H522 lung) | growth (A549/ATCC NSCLC) | growth (786-0 renal) | growth (COLO 205 colon) |
| --- | --- | --- | --- | --- | --- | --- | --- | --- | --- | --- |
| O=c1[nH]c2ccccc2n1C1CCN(CCOc2ccccc2)CC1 | 93% | 78.9% | 98.8% | 96.7% | 94% | 37.1% | 76.3% | -22.6% (active) | 100% | 94.3% |
| COc1cc2nc(Cl)nc(Nc3ccc(S(=O)(=O)Nc4nccs4)cc3)c2cc1OC | 101% | 91.9% | 102% | 92% | 106% | 118% | 91.3% | 102% | 101% | 110% |
| O=C(NCCCNc1cc(-c2cn(-c3ccccc3)nc2-c2cccc(O)c2)ccn1)c1cccc(O)c1 | 67.3% | 86.6% | 111% | 85.3% | 69.6% | 57.2% | 53% | 53.4% | 63.8% | 80.2% |
| Nc1cc2c3c(cccc3c1)C(=O)N(CCN1CCCC1)C2=O | 39.5% | -7.42% (active) | 54.5% | 44.4% | 2.15% (active) | 27.5% | 29.3% | 14.8% | 46.4% | 14% |
| COc1cccc(C(=O)NCCNc2cc(-c3cn(-c4ccccc4)nc3-c3cccc(OC)c3)ccn2)c1 | 59.7% | 77.3% | 92.6% | 61% | 57.4% | 46.2% | 35.8% | 43.6% | 50.5% | 59% |
| COc1ccc(-c2c(N)n[nH]c2-c2ccc(Cl)cc2O)cc1OC | 83.2% | 79.8% | 92.4% | 91.5% | 94.5% | 69.2% | 84.3% | 92.9% | 86.6% | 113% |
| COc1cc(C2CC(=O)Nc3c2c(C)nn3-c2nc3ccccc3[nH]2)c(OC)c2c1OCO2 (stereo not given) | 86.9% | 84.8% | 86.9% | 75.8% | 66.7% | 85% | 71.2% | 52.4% | 78.6% | 91.9% |
| N#Cc1c(N)nc(NCCO)nc1-c1ccc(F)cc1 | 96.7% | 77.1% | 102% | 93.3% | 103% | 75.9% | 86.6% | 71.8% | 97.1% | 92.5% |
| COc1cc2ncn3c(=O)c4c5c(sc4nc3c2cc1OC)CCCC5 | 91.4% | 93.8% | 96.9% | 89.8% | 100% | 115% | 80.1% | 96.4% | 105% | 106% |
| C=C(C)[C@@H]1CC[C@]2(C(=O)NC3CCCCC3)CC[C@]3(C)[C@H](CC[C@@H]4[C@@]5(C)CCC(=O)C(C)(C)[C@@H]5CC[C@]43C)[C@@H]12 | 88.7% | 74.6% | 91.9% | 97.7% | 98.3% | 81.5% | 86.9% | 85.6% | 85.7% | 103% |
| CCc1ccccc1-n1c(-c2ccc(Cl)cc2)cc(-c2ccc(Cl)cc2)c(C#N)c1=O | 94.2% | 97.4% | 83.7% | 107% | 93.9% | 72.4% | 78.1% | 94.7% | 98% | 89.4% |
| COc1ccc(C2c3ccc4ccccc4c3Oc3nc(C)[nH]c(=O)c32)cc1 (stereo not given) | 92% | 92.4% | 101% | 89% | 99.4% | 91% | 77% | 109% | 107% | 110% |
| O=[N+]([O-])c1ccc(-c2cc(-c3ccc(Nc4nc(Nc5ccc(Cl)cc5)nc(Nc5ccc(Cl)cc5)n4)cc3)no2)cc1 | 84.1% | 109% | 88.4% | 87.4% | 95.9% | 66.1% | 80.9% | 88.6% | 89.7% | 95.4% |
| C[n+]1cccc(CC(=O)NO)c1 | 102% | 89.3% | 97.2% | 92.7% | 101% | 82.5% | 84.6% | 68.1% | 106% | 97.7% |
| C=C(C)[C@@H]1CC[C@]2(C(=O)NC3CCCCC3)CC[C@]3(C)[C@H](CC[C@@H]4[C@@]5(C)CCCNC(C)(C)[C@@H]5CC[C@]43C)[C@@H]12 | 76.7% | 63% | 65.7% | 80.4% | -56.5% (active) | 62.3% | 60% | 41.2% | 62.7% | -63.1% (active) |
| COCN1CCC2N(COC)CCC3N(COC)CCC1N23 (stereo not given) | 105% | 111% | 124% | 107% | 109% | 96.3% | 107% | 97.1% | 109% | 94.7% |
| COc1ccc(NC(=O)c2nc(-c3cc(OC)c(OC)c(OC)c3)n(-c3cccc4ccccc34)n2)cc1OC | 45.4% | 44.9% | 44.8% | 42.1% | 49.6% | 46.4% | 21.8% | 50.6% | 31.8% | 37.1% |
| CN(c1ccccc1)c1ccc2c(c1)OCCC21CC1Nc1cnccc1C(=O)O (stereo not given) | 95.4% | 63.9% | 87.5% | 63.2% | 45.7% | 101% | 63.7% | 83.4% | 72.9% | 68.6% |
| COc1ccc2nc(NNC(=O)c3cnccn3)c3cccn3c2c1 | -24.3% (active) | 14.9% | 8.34% (active) | 7.91% (active) | -2.09% (active) | 29.3% | -2.64% (active) | 9.52% (active) | -12% (active) | -27% (active) |
| CC(C)(C)c1ccc(/C=C/C(=O)Nc2ccc(O)cc2)cc1 | 80.9% | 65% | 78% | 52.2% | 46.9% | 106% | 26.4% | 64.6% | 69.1% | 73.6% |
| COc1cc(C2CC(=O)Nc3c2c(C)nn3-c2nc3ccccc3[nH]2)cc2c1OCC(=O)N2 (stereo not given) | 74.6% | 76.2% | 94% | 80.8% | 67.1% | 56.9% | 71.4% | 66.8% | 58.5% | 79.2% |
| Cc1nc2c(c(N3CCCc4ccccc43)n1)CCC2 | 25.5% | 10.9% | 54.5% | 4.68% (active) | 3.12% (active) | 0.664% (active) | -18.6% (active) | 2.98% (active) | 10.1% | -59.5% (active) |
| C=C1C(=O)O[C@H]2[C@H]1CC/C(COC(=O)C(=O)c1c[nH]c3ccc(OC)cc13)=C\CC[C@@]1(C)O[C@@H]21 | -28.1% (active) | -68.3% (active) | -70.5% (active) | -71.3% (active) | -53.9% (active) | -77.2% (active) | -61.3% (active) | -62.7% (active) | -91% (active) | -68.6% (active) |
| O=C(Nc1ccccc1Cl)Oc1ccc(-c2ccccc2)cc1 | 93.5% | 103% | 114% | 96.3% | 105% | 94.4% | 103% | 104% | 97.2% | 127% |
| CC(=O)c1nc(Nc2ccc(C)cc2)sc1C | 90.9% | 81.7% | -98.9% (active) | 85.7% | 104% | 73.2% | 86.9% | 96.7% | 98.1% | 105% |
| COc1ccc2[nH]c(O)c(C(=Nc3ccc(N(C)C(=O)CN4CCN(C)CC4)cc3)c3ccccc3)c2c1 | 21.2% | 29% | 61.1% | 23.5% | 15.3% | 12.7% | 67.2% | 24.2% | 42.4% | -6.6% (active) |
| Cc1ccc(Nc2ccc(Nc3ccc(C)cc3)c3c2C(=O)c2cccc(O)c2C3=O)cc1 | 84.5% | 73.1% | 108% | 101% | 88.3% | 70.4% | 90.6% | 103% | 111% | 102% |
